This is an account of results in PubChem BioAssay AID2244 (Southern Research Specialized Biocontainment Screening …, 2010).

Measured potencies and affinities stand elsewhere. Unmarked numbers belong to inactive results.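 Rule for the calls: active = viability below 70% at one or more tested concentrations; inactive = viability above 70% at every concentration.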

The test can be described thus: host cell viability loss, Vero E6 – synthesized analogs, cytotoxicity control for West Nile virus antiviral project, SAR follow-up (AID 2244). The note with it: CellTiter-Glo luminescence, 72 h, hits give low values; at 40 µM unless noted. (ATP-based viability assays read luminescence as a measure of living cells.)
Regarding `Cc1cccc2c(=O)n3c(nc12)CCC3`, the minimum viability was 75.1% [at 0.078 µM].

In the case of `COc1cccc(-n2c(SCC(=O)Nc3ccc4c(c3)CCC4)nc3ccccc3c2=O)c1`, the minimum viability is 74.6%.

Consider `c1ccc2c(c1)CN1CCCC1=N2`, for which the minimum viability is 89.1% [at 20 µM].

As to `O=[N+]([O-])c1ccc2c(c1)C(O)N1CCCC1=N2` (centres undefined), the minimum viability was 76.7% [at 0.078 µM].
